± gives the standard deviation.

This assay deals with THP-1 macrophages infected with Mycobacterium tuberculosis H37Rv. The experiment in a line: intracellular M.tb growth inhibition relative to DMSO (0) and 4 uM bedaquiline (100); higher = stronger inhibition of intracellular bacterial growth. Particulars: 10 µM; 4 days. As to the method: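 OICR kinase inhibitor library screened in duplicate at 10 uM against THP-1 macrophages (PMA-differentiated) infected with M. tuberculosis H37Rv-pTEC27 (tdTomato RFP), 4 days at 37 C. Rows with complete host cell loss (placeholder inhibition 0, cell loss 100) were removed.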
In the case of `O=C1NC(=O)C(c2ccccc2[N+](=O)[O-])=C1Nc1ccc(O)c(Cl)c1`, the “intracellular M.tb growth inhibition” value was -38.8 ± 82%.

As to `O=C(Nc1cccc(Cl)c1)Nc1ncc(CCNc2ncnc3ccsc23)s1`, the “intracellular M.tb growth inhibition” value is -53.6 ± 76%.

In the case of `Cc1cc2c(F)c(Oc3ncnn4cc(OC[C@@H](C)O)c(C)c34)ccc2[nH]1` [Brivanib], the “intracellular M.tb growth inhibition” value was -66.6 ± 160%.

Consider `N#CC[C@H](C1CCCC1)n1cc(-c2ncnc3[nH]ccc23)cn1`, for which the “intracellular M.tb growth inhibition” value is -157 ± 220%.

For `COc1cc2ncnc(Nc3ccc(Cl)cc3F)c2cc1OC`, the “intracellular M.tb growth inhibition” value stood at 48.4 ± 20%.

With `CC(NC(=O)C(C#N)=Cc1ccc(O)c(O)c1)c1ccccc1` (stereo not given) [Tyrphostin B44], the “intracellular M.tb growth inhibition” value was -7.66 ± 34%.

In the case of `Cn1cc(/C=C2\C(=O)Nc3cccnc32)c2ccccc21`, the “intracellular M.tb growth inhibition” value was -49.9 ± 14%.

In the case of `CCc1nc(-c2cccc(C)c2)c(-c2ccnc(NC(=O)c3ccccc3)c2)s1`, the “intracellular M.tb growth inhibition” value was determined as 0.0588 ± 120%.

For `Nc1nccc(-c2ccc3noc(-c4ccc(Cl)cc4)c3c2)n1` [PIM 1 Inhibitor 2], the “intracellular M.tb growth inhibition” value came out at 20.6 ± 8.4%.

As for `O=C(O)c1ccc(-c2c[nH]c3ncc(-c4ccccc4)cc23)cc1C1CCCC1`, the “intracellular M.tb growth inhibition” value was -23.5 ± 47%.

For the origin of these results see the supplement of paper PMC7530171.
